Test results reported in PubChem BioAssay (EPA / NIEHS).
Records with an inconclusive call do not appear. Calls of active or inactive are those of the source. How the source made its calls, unless noted: active means hit-call score of the fitted dose curve at least 0.9, where 1 is the maximum; inactive means score below 0.9.

How the values were obtained:
[1] = target: Paired box protein Pax-6 (Homo sapiens) (UniProt P26367); assay: ATG_Pax6_CIS: Attagene CIS-FACTORIAL HepG2 Assay for human Paired Box 6 (PAX6) (AID 2282956); settings: HepG2 CIS-FACTORIAL PAX6 reporter transcription, RNA readout; actives raise or lower the signal
Sequence of Paired box protein Pax-6 (Homo sapiens) (P26367 whole entry, looked up): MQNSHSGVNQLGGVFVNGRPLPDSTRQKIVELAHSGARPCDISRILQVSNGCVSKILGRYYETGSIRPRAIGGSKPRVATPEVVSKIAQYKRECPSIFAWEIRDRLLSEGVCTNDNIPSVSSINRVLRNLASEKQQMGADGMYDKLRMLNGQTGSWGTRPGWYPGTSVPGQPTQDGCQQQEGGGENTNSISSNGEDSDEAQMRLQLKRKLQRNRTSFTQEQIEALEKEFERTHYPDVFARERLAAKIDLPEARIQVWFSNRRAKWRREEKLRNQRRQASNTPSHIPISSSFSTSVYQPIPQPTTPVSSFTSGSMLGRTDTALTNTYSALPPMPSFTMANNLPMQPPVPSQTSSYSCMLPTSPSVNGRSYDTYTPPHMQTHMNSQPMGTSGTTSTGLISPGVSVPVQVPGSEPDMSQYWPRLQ
In short: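 Transient MRTU transfection of HepG2 → compound exposure 24 h → TriZol RNA, oligo(dT) RT → PCR, 6-FAM primer extension, HpaI cut → capillary electrophoresis; activity fitted both directions against DMSO.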

[2] = ATG_PXRE_CIS: Attagene CIS-FACTORIAL HepG2 Assay for human Pregnane X Receptor Element (PXRE) (AID 2282957); settings: HepG2 Attagene CIS-FACTORIAL PXRE reporter, mRNA; actives raise or lower the signal
In short: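 Cis-element reporter mRNA in human hepatoma HepG2 cells is measured 24 h post-dosing by RT-PCR, primer-extension labeling and capillary electrophoresis; gain or loss of signal is fitted relative to DMSO.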

[3] = ATG_PPRE_CIS: Attagene CIS-FACTORIAL HepG2 Assay for human Peroxisome Proliferator-activated Response Element (PPRE) (AID 2282958); settings: HepG2 PPRE cis-element reporter, Attagene transcription factor profiling; actives raise or lower the signal
In short: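 Endogenous PPRE-driven transcription is measured in HepG2 cells carrying transfected multi-reporter constructs. Reporter transcripts are quantified by RT-PCR, HpaI digestion and capillary electrophoresis 24 h after dosing. DMSO baseline, bidirectional fit.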

[4] = ATG_RORE_CIS: Attagene CIS-FACTORIAL HepG2 Assay for human RAR-related Orphan Receptor Element (RORE) (AID 2282959); settings: HepG2 Attagene cis-factorial RORE reporter, mRNA; actives raise or lower the signal
In short: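 RORE reporter transcripts reflecting endogenous factor activity were read after 24 h compound exposure of transfected HepG2 cells, using reverse transcription, PCR, fluorescent labelling and capillary electrophoresis sizing. Gain or loss fitted against DMSO.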

[5] = ATG_Sox_CIS: Attagene CIS-FACTORIAL HepG2 Assay for human SRY-box transcription factor (SOX) (AID 2282960); settings: HepG2 Attagene cis-factorial SOX reporter, mRNA; actives raise or lower the signal
In short: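 Reporter transcripts, measured by RT-PCR and capillary electrophoresis of labelled fragments, report endogenous SOX transcription factor activity. Transiently transfected human HepG2 cells receive chemical for 24 h; changes in either direction are fitted relative to DMSO.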

[6] = target: Transcription factor Sp1 (Homo sapiens) (UniProt P08047); assay: ATG_Sp1_CIS: Attagene CIS-FACTORIAL HepG2 Assay for human Specificity Protein 1 (Sp1) (AID 2282961); settings: HepG2 Sp1 cis-reporter transcription, actives raise or lower the signal
Sequence of Transcription factor Sp1 (Homo sapiens) (P08047 whole entry, looked up): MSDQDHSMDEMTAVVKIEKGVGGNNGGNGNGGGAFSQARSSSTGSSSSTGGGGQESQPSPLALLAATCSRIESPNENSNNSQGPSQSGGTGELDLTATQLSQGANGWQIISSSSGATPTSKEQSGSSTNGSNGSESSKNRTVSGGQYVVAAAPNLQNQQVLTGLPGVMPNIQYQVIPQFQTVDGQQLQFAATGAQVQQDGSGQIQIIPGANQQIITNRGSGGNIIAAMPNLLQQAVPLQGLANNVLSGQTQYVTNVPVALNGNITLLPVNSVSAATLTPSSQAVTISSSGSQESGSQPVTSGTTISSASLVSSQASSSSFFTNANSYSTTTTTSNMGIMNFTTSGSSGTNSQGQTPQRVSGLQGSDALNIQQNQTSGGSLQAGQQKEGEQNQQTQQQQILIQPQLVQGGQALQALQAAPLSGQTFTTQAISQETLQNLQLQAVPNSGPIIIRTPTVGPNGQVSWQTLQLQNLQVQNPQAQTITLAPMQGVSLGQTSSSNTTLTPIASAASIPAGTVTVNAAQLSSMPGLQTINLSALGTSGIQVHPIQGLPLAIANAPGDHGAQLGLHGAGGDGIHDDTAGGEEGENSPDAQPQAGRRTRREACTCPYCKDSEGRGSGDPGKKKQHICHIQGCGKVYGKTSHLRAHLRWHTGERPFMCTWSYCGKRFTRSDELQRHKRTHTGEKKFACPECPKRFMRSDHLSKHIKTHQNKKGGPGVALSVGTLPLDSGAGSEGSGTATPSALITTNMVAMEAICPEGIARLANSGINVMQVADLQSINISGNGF
In short: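 Read-out is reporter transcript level, measured by RT-PCR and fluorescent capillary electrophoresis after 24 h chemical treatment. System: transiently transfected HepG2 cells reporting endogenous transcription factor activity; gain or loss fitted against DMSO baseline.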

[7] = target: Signal transducer and activator of transcription 3 (Homo sapiens) (UniProt P40763); assay: ATG_STAT3_CIS: Attagene CIS-FACTORIAL HepG2 Assay for human Signal Transducer and Activator of Transcription 3 (STAT3) (AID 2282963); settings: HepG2, Attagene cis-factorial STAT3 reporter transcription; actives raise or lower the signal
Sequence of Signal transducer and activator of transcription 3 (Homo sapiens) (P40763 whole entry, looked up): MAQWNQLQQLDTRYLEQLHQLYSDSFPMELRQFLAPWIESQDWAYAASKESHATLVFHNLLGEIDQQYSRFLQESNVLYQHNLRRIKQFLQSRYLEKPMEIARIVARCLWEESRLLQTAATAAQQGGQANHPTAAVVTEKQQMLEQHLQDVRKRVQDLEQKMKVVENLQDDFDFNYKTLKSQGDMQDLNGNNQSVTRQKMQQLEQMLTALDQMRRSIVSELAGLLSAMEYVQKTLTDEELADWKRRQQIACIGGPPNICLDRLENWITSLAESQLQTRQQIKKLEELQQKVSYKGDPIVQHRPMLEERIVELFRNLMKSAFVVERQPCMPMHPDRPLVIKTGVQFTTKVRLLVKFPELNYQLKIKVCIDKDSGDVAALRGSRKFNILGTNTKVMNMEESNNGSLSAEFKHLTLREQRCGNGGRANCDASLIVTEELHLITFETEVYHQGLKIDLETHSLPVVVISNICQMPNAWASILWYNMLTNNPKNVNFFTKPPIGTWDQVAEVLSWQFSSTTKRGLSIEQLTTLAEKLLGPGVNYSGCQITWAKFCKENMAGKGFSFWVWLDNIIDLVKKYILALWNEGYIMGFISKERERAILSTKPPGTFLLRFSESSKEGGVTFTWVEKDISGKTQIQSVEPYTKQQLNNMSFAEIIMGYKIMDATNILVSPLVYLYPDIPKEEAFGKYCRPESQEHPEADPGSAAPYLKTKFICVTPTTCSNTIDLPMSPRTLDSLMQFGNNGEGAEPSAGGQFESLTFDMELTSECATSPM
In short: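 Transcript-level reporter assay. HepG2 transient MRTU transfection, 24 h exposure, fluorescence detection after RT-PCR and CE; DMSO baseline.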

[8] = ATG_TA_CIS: Attagene CIS-FACTORIAL HepG2 Assay for human TA Basal Promoter (AID 2282964); settings: HepG2 Attagene CIS-factorial TA basal promoter reporter; actives raise or lower the signal
In short: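 HepG2 cells transiently transfected with multiple reporter units under cis promoter elements, reporting endogenous transcription factor activity; this endpoint tracks the TA basal promoter as background control. Reporter mRNA after 24 h dosing measured by RT-PCR/capillary electrophoresis; bidirectional fits versus DMSO.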

[9] = ATG_TCF_b_cat_CIS: Attagene CIS-FACTORIAL HepG2 Assay for human T-Cell-Factor with beta-catenin (TCF/b-cat) (AID 2282965); settings: HepG2 TCF/beta-catenin cis-reporter transcription, actives raise or lower the signal
In short: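 HepG2 cells transiently transfected with multiple cis-promoter-regulated reporter transcription units, so endogenous transcription factor activity is measured. Reporter mRNA read 24 hours after dosing by RT-PCR, fluorescent labelling and capillary electrophoresis; bidirectional fitting against DMSO.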

[10] = ATG_TAL_CIS: Attagene CIS-FACTORIAL HepG2 Assay for human TAL Basal Promoter (AID 2282966); settings: HepG2 Attagene cis-factorial TAL promoter reporter; actives raise or lower the signal;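 further: background control endpoint measuring basal TAL promoter reporter mRNA not a specific factor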
In short: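 In this cell-based multiplex, HepG2 liver cells bearing cis-promoter reporter constructs are dosed for 24 hours. Total RNA is reverse-transcribed and amplified, labelled fragments are sized by capillary electrophoresis, and signal changes are fitted bidirectionally versus DMSO.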

[11] = ATG_TGFb_CIS: Attagene CIS-FACTORIAL HepG2 Assay for human Transforming Growth Factor (TGF) (AID 2282967); settings: HepG2 Attagene CIS TGFb reporter, mRNA transcription; actives raise or lower the signal
In short: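 HepG2 cells transiently transfected with cis-promoter-driven multiple reporter units measure endogenous TF activity; reporter mRNA quantified at 24 h by RT-PCR, FAM labeling, HpaI digestion and capillary electrophoresis. Bidirectional fit vs DMSO.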

[12] = ATG_VDRE_CIS: Attagene CIS-FACTORIAL HepG2 Assay for human Vitamin D Receptor Element (VDRE) (AID 2282968); settings: HepG2 VDRE cis-reporter transcription, actives raise or lower the signal
In short: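 RT-PCR/CE readout of reporter mRNA; HepG2, transient transfection, 24 h dosing; DMSO baseline; bidirectional analysis.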

[13] = target: Steroid hormone receptor ERR1 (Homo sapiens) (UniProt P11474); assay: ATG_ERRa_TRANS: Attagene TRANS-FACTORIAL HepG2 Assay for human Estrogen-Related Receptor alpha (ERRa) (AID 2282971; active means hit-call score of the fitted dose curve at least 0.9, where 1 is the maximum); settings: HepG2 Attagene TRANS reporter, ERRa transactivation
Sequence of Steroid hormone receptor ERR1 (Homo sapiens) (P11474 whole entry, looked up, the tested form may be a part): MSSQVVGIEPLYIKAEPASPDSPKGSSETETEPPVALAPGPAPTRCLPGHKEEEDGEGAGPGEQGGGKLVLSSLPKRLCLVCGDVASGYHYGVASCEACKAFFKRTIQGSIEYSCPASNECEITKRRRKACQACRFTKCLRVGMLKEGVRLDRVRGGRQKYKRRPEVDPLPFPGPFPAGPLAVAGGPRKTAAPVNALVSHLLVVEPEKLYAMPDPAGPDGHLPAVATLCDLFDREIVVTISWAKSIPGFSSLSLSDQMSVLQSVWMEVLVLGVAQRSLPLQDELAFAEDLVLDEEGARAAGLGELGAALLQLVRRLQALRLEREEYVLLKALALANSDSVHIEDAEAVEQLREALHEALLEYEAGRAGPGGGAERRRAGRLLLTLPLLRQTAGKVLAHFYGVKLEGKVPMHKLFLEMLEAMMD
In short: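 Transfected HepG2, 24 h dosing, ERRa-Gal4 chimera driving GAL4-UAS reporter. Readout: reporter mRNA via RT-PCR plus capillary electrophoresis (fluorescence). Positive direction vs DMSO control.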

[14] = target: X-box-binding protein 1 (Homo sapiens) (UniProt P17861); assay: ATG_Xbp1_CIS: Attagene CIS-FACTORIAL HepG2 Assay for human X-box Binding Protein 1 (XBP1) (AID 2282972); settings: HepG2 XBP1 cis-element reporter, Attagene multiplex; actives raise or lower the signal
Sequence of X-box-binding protein 1 (Homo sapiens) (P17861 whole entry, looked up): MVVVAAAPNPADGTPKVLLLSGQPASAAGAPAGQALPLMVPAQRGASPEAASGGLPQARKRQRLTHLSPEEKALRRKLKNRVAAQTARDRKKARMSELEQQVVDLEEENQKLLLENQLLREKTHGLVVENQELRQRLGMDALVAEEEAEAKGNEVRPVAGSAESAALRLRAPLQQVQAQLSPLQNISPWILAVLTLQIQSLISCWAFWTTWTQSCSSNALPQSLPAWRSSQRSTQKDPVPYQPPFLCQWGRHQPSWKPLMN
In short: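 HepG2, transient MRTU transfection (cis-promoter driven), 24 h compound exposure. Total RNA → oligo(dT) RT → PCR → 6-FAM labeling → HpaI cut → CE. Bidirectional fit vs DMSO.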

[15] = ATG_M_19_TRANS: Attagene TRANS-FACTORIAL HepG2 Assay for M19 Transcription Factor (Internal Marker) (AID 2282974; active means hit-call score of the fitted dose curve at least 0.9, where 1 is the maximum); settings: HepG2 Attagene TRANS-FACTORIAL M19 internal marker reporter
In short: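 Background-control readout: after 24 h chemical exposure of transfected HepG2 carrying GAL4-driven reporter units, RNA was reverse-transcribed, amplified, fluorescently labeled and sized by capillary electrophoresis; gain-of-signal fit against DMSO.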

[16] = target: Estrogen-related receptor gamma (Homo sapiens) (UniProt P62508); assay: ATG_ERRg_TRANS: Attagene TRANS-FACTORIAL HepG2 Assay for human Estrogen-Related Receptor gamma (ERRg) (AID 2282977; active means hit-call score of the fitted dose curve at least 0.9, where 1 is the maximum;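 further: hits increase reporter signal over DMSO so potencies reflect activators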); settings: HepG2 Attagene TRANS reporter, ERRg transactivation
Sequence of Estrogen-related receptor gamma (Homo sapiens) (P62508 whole entry, looked up, the tested form may be a part): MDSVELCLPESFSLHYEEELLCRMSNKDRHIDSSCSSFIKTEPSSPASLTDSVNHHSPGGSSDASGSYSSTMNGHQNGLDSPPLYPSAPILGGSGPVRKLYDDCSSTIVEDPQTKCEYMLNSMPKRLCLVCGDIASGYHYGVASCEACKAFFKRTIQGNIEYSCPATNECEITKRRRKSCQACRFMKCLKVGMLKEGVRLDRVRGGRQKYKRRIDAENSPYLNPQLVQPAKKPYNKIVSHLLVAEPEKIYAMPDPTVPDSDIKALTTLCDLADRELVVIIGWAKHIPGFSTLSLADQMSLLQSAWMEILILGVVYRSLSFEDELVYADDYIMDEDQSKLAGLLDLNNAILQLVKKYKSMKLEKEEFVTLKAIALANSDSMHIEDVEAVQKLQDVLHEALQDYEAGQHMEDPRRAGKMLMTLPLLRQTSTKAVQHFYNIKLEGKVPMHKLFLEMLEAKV
In short: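 Transfect HepG2 with multiple GAL4-UAS reporter transcription units; dose chemicals 24 h; isolate RNA, reverse-transcribe with oligo(dT), PCR-amplify, label with 6-FAM, digest with HpaI; size fragments by capillary electrophoresis. DMSO serves as negative control.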

[17] = ATG_GAL4_TRANS: Attagene TRANS-FACTORIAL HepG2 Assay for GAL4 (Internal Marker) (AID 2282976; active means hit-call score of the fitted dose curve at least 0.9, where 1 is the maximum); settings: HepG2 Attagene TRANS GAL4 internal marker reporter
In short: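 RT-PCR/capillary electrophoresis readout of reporter mRNA. HepG2, transient MRTU transfection (GAL4-UAS reporters), 24 h compound exposure. Background-control endpoint, positive direction vs DMSO baseline.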

[18] = target: Estrogen receptor (Homo sapiens) (UniProt P03372); assay: ATG_ERa_TRANS: Attagene TRANS-FACTORIAL HepG2 Assay for human Estrogen Receptor alpha (ERa) (AID 2282970; active means hit-call score of the fitted dose curve at least 0.9, where 1 is the maximum); settings: HepG2 Attagene TRANS ERa GAL4 reporter, mRNA
Sequence of Estrogen receptor (Homo sapiens) (P03372 whole entry, looked up, the tested form may be a part): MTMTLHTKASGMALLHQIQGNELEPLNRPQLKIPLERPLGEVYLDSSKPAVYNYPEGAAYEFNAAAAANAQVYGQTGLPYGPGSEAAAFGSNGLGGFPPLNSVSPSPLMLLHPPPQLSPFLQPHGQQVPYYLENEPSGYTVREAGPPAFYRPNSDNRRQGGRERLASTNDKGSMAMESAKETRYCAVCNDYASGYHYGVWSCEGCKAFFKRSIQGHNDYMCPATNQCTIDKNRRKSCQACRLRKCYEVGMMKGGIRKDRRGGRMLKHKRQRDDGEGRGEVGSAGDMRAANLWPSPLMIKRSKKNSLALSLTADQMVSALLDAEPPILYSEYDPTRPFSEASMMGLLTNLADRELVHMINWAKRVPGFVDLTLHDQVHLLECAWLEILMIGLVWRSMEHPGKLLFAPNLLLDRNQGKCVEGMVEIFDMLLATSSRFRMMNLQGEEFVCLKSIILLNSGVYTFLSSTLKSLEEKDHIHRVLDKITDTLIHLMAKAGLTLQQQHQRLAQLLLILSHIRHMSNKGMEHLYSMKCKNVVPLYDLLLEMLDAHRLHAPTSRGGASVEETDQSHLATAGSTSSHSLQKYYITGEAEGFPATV
In short: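 After 24 h of compound treatment, RNA from HepG2 cells bearing transfected GAL4-UAS reporter constructs is converted to cDNA, amplified and fluorescently labelled. Capillary electrophoresis resolves the ERa-linked reporter; DMSO serves as negative control.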

[19] = target: Nuclear receptor subfamily 1 group I member 3 (Homo sapiens) (UniProt Q14994); assay: ATG_CAR_TRANS: Attagene TRANS-FACTORIAL HepG2 Assay for human Constitutive Androstane Receptor (CAR) (AID 2282969; active means hit-call score of the fitted dose curve at least 0.9, where 1 is the maximum;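 further: activators raise reporter mRNA above DMSO so AC50 marks induction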); settings: HepG2 Attagene TRANS-FACTORIAL CAR reporter
Sequence of Nuclear receptor subfamily 1 group I member 3 (Homo sapiens) (Q14994 whole entry, looked up, the tested form may be a part): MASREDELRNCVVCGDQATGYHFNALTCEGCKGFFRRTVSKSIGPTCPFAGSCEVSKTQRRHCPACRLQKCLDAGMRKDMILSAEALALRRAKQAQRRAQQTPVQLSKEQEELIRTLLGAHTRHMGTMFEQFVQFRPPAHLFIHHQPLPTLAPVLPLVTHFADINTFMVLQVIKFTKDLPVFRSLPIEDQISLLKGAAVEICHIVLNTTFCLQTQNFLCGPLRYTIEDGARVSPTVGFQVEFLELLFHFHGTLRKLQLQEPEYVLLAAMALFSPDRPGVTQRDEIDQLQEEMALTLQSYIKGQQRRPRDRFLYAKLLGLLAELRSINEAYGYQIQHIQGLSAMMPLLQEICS
In short: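 HepG2 cells transiently transfected with multiplexed GAL4-UAS reporter units expressing chimeric NR-Gal4 proteins; compound exposure 24 h. Reporter mRNA measured by RT-PCR, 6-FAM labelling, HpaI digestion and capillary electrophoresis; gain-of-signal fitted against DMSO baseline.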

Measured: AC50

Cc1cc(SC2=C(O)C[C@@](CCc3ccc(N)cc3)(C(C)C)OC2=O)c(C(C)(C)C)cc1CO
inactive: [1] | [4] | [5] | [7] | [8] | [9] | [10] | [11] | [13] | [14] | [15] | [16]
active: [2] 1.55 µM | [3] 57.6 µM | [6] 29.1 µM | [12] 5.63 µM

C=CCc1ccc(OC)c(OC)c1
active: [2] 100 µM
inactive: [1] | [3] | [4] | [5] | [6] | [7] | [8] | [9] | [10] | [11] | [12] | [14] | [15]

CCCCC(CC)COP(=O)(OCC(CC)CCCC)OCC(CC)CCCC (configuration not stated)
active: [2] 0.339 µM | [12] 0.61 µM
inactive: [1] | [3] | [4] | [5] | [6] | [7] | [8] | [9] | [10] | [11] | [14] | [17]

CC(C)NCC(O)c1ccc(O)c(O)c1 (configuration not stated)
inactive: [1] | [3] | [4] | [5] | [6] | [7] | [8] | [9] | [10] | [11] | [12] | [13] | [14] | [17]
active: [2] 52.4 µM

CC1(C)C(=O)NC(=O)N1CO
inactive: [1] | [2] | [3] | [4] | [5] | [6] | [7] | [8] | [9] | [10] | [11] | [12] | [14] | [15] | [17]
active: [18] 123 µM

Cc1cn([C@H]2C=C[C@@H](CO)O2)c(=O)[nH]c1=O
inactive: [1] | [2] | [3] | [4] | [5] | [6] | [7] | [8] | [9] | [10] | [11] | [12] | [19] | [14] | [15]

CCCCCCCC(=O)OC
inactive: [1] | [2] | [3] | [4] | [5] | [6] | [7] | [8] | [9] | [10] | [11] | [12] | [18] | [14] | [15]

O=C1CCCCC1
inactive: [1] | [2] | [3] | [4] | [5] | [6] | [7] | [8] | [9] | [10] | [11] | [12] | [19] | [18] | [13] | [14] | [17]
